Experimental data from PubChem BioAssay (NCI).
This is part of a sample that, as a whole, favours compounds with a hit. Of some 83,000 tested, about 20% had one in any assay.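 Testing used 96-well plates and a 48-hour single-concentration exposure. Example: -40 means 40% of the starting cells died.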 Active and inactive are the calls of the source. How the source made its calls: active means growth percent below 10; inactive means the rest.

What was measured:
Experiment in all cases: NCI-60 one-dose screen, 48 h (100 = growth as untreated, 0 = no growth, -100 = all killed)
Conditions in all cases: 10 µM unless noted
NCI-H226 lung = system: NCI-H226 lung
NCI-H322M lung = system: NCI-H322M lung
HOP-62 NSCLC = system: HOP-62 NSCLC
NCI-H460 lung = system: NCI-H460 lung
HOP-92 NSCLC = system: HOP-92 NSCLC
NCI-H522 lung = system: NCI-H522 lung
A549/ATCC NSCLC = system: A549/ATCC NSCLC
786-0 renal = system: 786-0 renal
COLO 205 colon = system: COLO 205 colon
DU-145 prostate = system: DU-145 prostate
K-562 leukemia = system: K-562 leukemia
MALME-3M melanoma = system: MALME-3M melanoma
MDA-MB-231 breast = system: MDA-MB-231 breast
RXF 393 renal = system: RXF 393 renal
SF-268 CNS = system: SF-268 CNS
SF-295 CNS = system: SF-295 CNS
SF-539 CNS = system: SF-539 CNS
UACC-257 melanoma = system: UACC-257 melanoma
M14 melanoma = system: M14 melanoma

Measured: growth

O=C(c1ccccc1)C(c1c[nH]c2ccccc12)c1c[nH]c2ccccc12
inactive: NCI-H226 lung 41.7% | NCI-H322M lung 96.5% | HOP-62 NSCLC 83.5% | NCI-H460 lung 29.8% | HOP-92 NSCLC 76.7% | NCI-H522 lung 35.9% | A549/ATCC NSCLC 70.2% | 786-0 renal 78.7% | COLO 205 colon 58.5% | DU-145 prostate 71.7% | K-562 leukemia 10.3% | MALME-3M melanoma 72.8% | MDA-MB-231 breast 57.5% | RXF 393 renal 46.8% | SF-268 CNS 60.3% | SF-295 CNS 85.4% | SF-539 CNS 85.4% | UACC-257 melanoma 76.8% | M14 melanoma 61.1%

Cc1cccc(NC(=O)CN2CCN(c3ncnc4c3cnn4-c3ccccc3)CC2)c1
inactive: NCI-H226 lung 84.8% | NCI-H322M lung 91.3% | HOP-62 NSCLC 96.2% | NCI-H460 lung 73% | HOP-92 NSCLC 98.2% | A549/ATCC NSCLC 97% | 786-0 renal 98.1% | COLO 205 colon 109% | DU-145 prostate 96.7% | K-562 leukemia 67.5% | MALME-3M melanoma 99.4% | MDA-MB-231 breast 87.4% | RXF 393 renal 90% | SF-268 CNS 88.4% | SF-295 CNS 117% | SF-539 CNS 102% | UACC-257 melanoma 102% | M14 melanoma 94.4%
active: NCI-H522 lung -39.6%

Cn1cc(-c2cc(N)n3nc(-c4cn(C)c5ccccc45)cc3n2)c2cc(Br)ccc21
active: NCI-H226 lung 2.38% | NCI-H322M lung 7.11% | HOP-62 NSCLC -45.2% | NCI-H460 lung -24.2% | HOP-92 NSCLC -59% | A549/ATCC NSCLC 4.06% | 786-0 renal -85% | COLO 205 colon -79.1% | K-562 leukemia 0.853% | MALME-3M melanoma -72.9% | MDA-MB-231 breast -41.2% | RXF 393 renal -70.1% | SF-268 CNS -47.3% | SF-295 CNS -53.4% | SF-539 CNS -72.3% | UACC-257 melanoma -71% | M14 melanoma -74.4%
inactive: DU-145 prostate 27.7%

CC1(C)CC[C@]2(C(=O)O)CC[C@]3(C)C(=CCC4[C@@]5(C)C[C@@H](O)[C@@H]6OC(c7ccccc7F)OC[C@@]6(C)C5CC[C@]43C)C2C1 (stereo partly specified)
active: NCI-H460 lung 3.39% | NCI-H522 lung 5.45% | COLO 205 colon -44% | RXF 393 renal -14.5% | SF-295 CNS -0.465% | SF-539 CNS 5.14%
inactive: NCI-H226 lung 27.9% | NCI-H322M lung 13.5% | HOP-62 NSCLC 22.1% | A549/ATCC NSCLC 14.2% | 786-0 renal 16.8% | DU-145 prostate 20% | K-562 leukemia 12.8% | MALME-3M melanoma 28.6% | MDA-MB-231 breast 20.5% | SF-268 CNS 14.3% | UACC-257 melanoma 24.2% | M14 melanoma 17.8%

COC(OC)C1=C(C)OC(N)=C(C#N)C12C(=O)Nc1ccccc12 (stereo unspecified)
active: NCI-H522 lung 6.48%
inactive: NCI-H226 lung 90.2% | NCI-H322M lung 98.3% | HOP-62 NSCLC 111% | NCI-H460 lung 97.2% | HOP-92 NSCLC 118% | A549/ATCC NSCLC 114% | 786-0 renal 113% | COLO 205 colon 102% | DU-145 prostate 105% | K-562 leukemia 82% | MALME-3M melanoma 87.2% | MDA-MB-231 breast 102% | RXF 393 renal 109% | SF-268 CNS 104% | SF-295 CNS 138% | SF-539 CNS 100% | UACC-257 melanoma 100% | M14 melanoma 94.9%

CC1(C)CC[C@]2(C(=O)O)CC[C@]3(C)C(=CCC4[C@@]5(C)C[C@@H](O)[C@@H]6OC(c7ccc(F)cc7)OC[C@@]6(C)C5CC[C@]43C)C2C1 (stereo partly specified)
active: HOP-92 NSCLC 1.62% | NCI-H522 lung 8.38% | COLO 205 colon -2.36%
inactive: NCI-H226 lung 34.4% | HOP-62 NSCLC 47.5% | NCI-H460 lung 15.7% | A549/ATCC NSCLC 17% | 786-0 renal 39.6% | DU-145 prostate 28.7% | K-562 leukemia 14.9% | MALME-3M melanoma 39% | MDA-MB-231 breast 50.6% | RXF 393 renal 42.8% | SF-268 CNS 41.3% | SF-295 CNS 32.7% | SF-539 CNS 50.8% | UACC-257 melanoma 42.3% | M14 melanoma 40.4%

Nc1nnc(-c2c[nH]c3ccc(Br)cc23)c(-c2c[nH]c3ncc(Br)cc23)n1
inactive: NCI-H226 lung 39.3% | NCI-H322M lung 53.5% | HOP-62 NSCLC 49.4% | NCI-H460 lung 27.7% | HOP-92 NSCLC 21.5% | NCI-H522 lung 30.9% | A549/ATCC NSCLC 42.2% | 786-0 renal 34.7% | COLO 205 colon 48.3% | DU-145 prostate 55.7% | K-562 leukemia 18.8% | MALME-3M melanoma 39.2% | MDA-MB-231 breast 45.8% | SF-268 CNS 47.7% | SF-295 CNS 41.2% | SF-539 CNS 41.5% | UACC-257 melanoma 59.5% | M14 melanoma 38.6%
active: RXF 393 renal 2.79%

COc1ccc(C(=O)/C=C/c2ccc(OC)c(OCc3ccccc3)c2)cc1OC
inactive: NCI-H226 lung 13.9% | HOP-62 NSCLC 38.2% | HOP-92 NSCLC 26.3% | 786-0 renal 24.5% | COLO 205 colon 20.1% | DU-145 prostate 15.4% | K-562 leukemia 13.2% | MALME-3M melanoma 74.1% | MDA-MB-231 breast 17.9% | SF-268 CNS 21.1% | SF-295 CNS 69% | UACC-257 melanoma 42.7% | M14 melanoma 34.6%
active: NCI-H460 lung 4.04% | NCI-H522 lung -10.7% | A549/ATCC NSCLC 8.7% | RXF 393 renal -10.4% | SF-539 CNS -27.2%

C#C[C@]1(O)CC[C@H]2[C@@H]3CC=C4c5sc(-c6ccc([N+](=O)[O-])cc6)nc5CC[C@]4(C)[C@H]3CC[C@@]21C
active: NCI-H460 lung -47.9% | NCI-H522 lung -5.59% | COLO 205 colon -70% | DU-145 prostate 6.96% | K-562 leukemia 5.27% | MALME-3M melanoma -28.9% | MDA-MB-231 breast -23.5% | RXF 393 renal -21.7% | SF-295 CNS -41.3% | SF-539 CNS -49% | M14 melanoma -53.7%
inactive: NCI-H226 lung 71.6% | NCI-H322M lung 25.5% | HOP-62 NSCLC 23.5% | HOP-92 NSCLC 42.9% | A549/ATCC NSCLC 29.6% | 786-0 renal 18.3% | SF-268 CNS 44.5% | UACC-257 melanoma 32.7%

Cn1cc(-c2nnc(N)nc2-c2c[nH]c3ccc(Br)cc23)c2cc(Br)cnc21
inactive: NCI-H226 lung 74% | NCI-H322M lung 71.5% | HOP-62 NSCLC 70.7% | NCI-H460 lung 62.1% | HOP-92 NSCLC 43.4% | A549/ATCC NSCLC 59.5% | 786-0 renal 46.2% | COLO 205 colon 66.6% | DU-145 prostate 75.8% | K-562 leukemia 26.7% | MALME-3M melanoma 69% | MDA-MB-231 breast 55.8% | RXF 393 renal 17.1% | SF-268 CNS 71.3% | SF-295 CNS 63.5% | SF-539 CNS 63.6% | UACC-257 melanoma 83.4% | M14 melanoma 57.2%
active: NCI-H522 lung 6.2%

Cn1cc(-c2cc(N)n3nc(-c4cn(C)c5ccc(Cl)cc45)cc3n2)c2ccccc21
inactive: NCI-H226 lung 105% | NCI-H322M lung 103% | HOP-62 NSCLC 115% | NCI-H460 lung 115% | HOP-92 NSCLC 133% | NCI-H522 lung 100% | A549/ATCC NSCLC 107% | 786-0 renal 88.4% | COLO 205 colon 117% | DU-145 prostate 111% | K-562 leukemia 108% | MALME-3M melanoma 104% | MDA-MB-231 breast 107% | RXF 393 renal 115% | SF-268 CNS 107% | SF-295 CNS 97.2% | SF-539 CNS 105% | UACC-257 melanoma 102% | M14 melanoma 102%

C#C[C@]1(O)CC[C@H]2[C@@H]3CC=C4c5sc(-c6ccc(O)c(O)c6)nc5CC[C@]4(C)[C@H]3CC[C@@]21C
active: NCI-H226 lung -65.4% | HOP-62 NSCLC -83.1% | NCI-H460 lung -77.6% | HOP-92 NSCLC -53.8% | NCI-H522 lung -77.1% | A549/ATCC NSCLC -78.6% | 786-0 renal -88.3% | COLO 205 colon -80.2% | DU-145 prostate -49.4% | K-562 leukemia -51.3% | MALME-3M melanoma -84% | MDA-MB-231 breast -77.8% | RXF 393 renal -90.2% | SF-268 CNS -76.7% | SF-295 CNS -94.2% | SF-539 CNS -93.2% | UACC-257 melanoma -81.7% | M14 melanoma -87.7%

Cc1ccc(NC(=O)CN2CCN(c3ncnc4c3cnn4-c3ccccc3)CC2)cc1
active: NCI-H522 lung -41.1%
inactive: NCI-H226 lung 76.5% | NCI-H322M lung 86.5% | HOP-62 NSCLC 95.6% | NCI-H460 lung 74% | HOP-92 NSCLC 90.9% | A549/ATCC NSCLC 89.1% | 786-0 renal 105% | COLO 205 colon 111% | DU-145 prostate 92.5% | K-562 leukemia 59.8% | MALME-3M melanoma 90.8% | MDA-MB-231 breast 80.6% | RXF 393 renal 86.7% | SF-268 CNS 80.7% | SF-295 CNS 116% | SF-539 CNS 84.6% | UACC-257 melanoma 92.8% | M14 melanoma 100%

C#CCOc1ccc(/C=N/Nc2nc(-c3ccc(Cl)cc3)cs2)cc1OC
inactive: NCI-H226 lung 56.3% | NCI-H322M lung 89.3% | HOP-62 NSCLC 84.7% | NCI-H460 lung 68% | HOP-92 NSCLC 48.8% | NCI-H522 lung 47.5% | A549/ATCC NSCLC 64.4% | 786-0 renal 69.2% | COLO 205 colon 54.7% | DU-145 prostate 81.5% | K-562 leukemia 26.2% | MALME-3M melanoma 91.6% | MDA-MB-231 breast 77.1% | RXF 393 renal 27.1% | SF-268 CNS 73.8% | SF-295 CNS 77.4% | SF-539 CNS 70.6% | UACC-257 melanoma 45.5% | M14 melanoma 61.1%
